Measurements taken from PubChem BioAssay (Tox21).
Records with an inconclusive call do not appear. Where a call stands in place of a potency, no number is given. Values without a mark were called inactive. Active and inactive are the calls of the source. Unless noted, the call rests on the fitted dose curve.

system: not listed separately; assay: qHTS assay to identify small molecule antagonists of the farnesoid-X-receptor (FXR) signaling pathway - cell viability counter screen (AID 743221; active means well fitted cell-killing curve with a large enough effect in the repeat runs, not every such curve was filed as active; further: nearly all actives have a fitted effect of over 50% in size); settings: FXR-bla HEK293T viability, CellTiter-Glo luminescence, 16 h; series mostly up to 62.6 µM
Summary of the method: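 Compound effects on cell number were measured as CellTiter-Glo luminescence in HEK 293T cells expressing FXR-UAS-bla, after 16 h at 37 C with 50 uM CDCA (final).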

Structure (SMILES)	Potency
CCOC(=O)CC(=O)c1cc(F)c(Cl)nc1Cl	inactive
CCN(CC)C(C)=O	inactive
COC(=O)C(C)=O	inactive
Oc1ccc(Sc2ccc(O)cc2)cc1	inactive
C=C(C)C(=O)OCCOc1ccccc1	inactive
Cc1cccc(OCCOc2cccc(C)c2)c1	inactive
CC(C)NCC(O)COc1ccc(CC(N)=O)cc1 (configuration not stated)	inactive

biological target: Vitamin D3 receptor (Homo sapiens) (UniProt P11473); assay: qHTS assay to identify small molecule agonists of the vitamin D receptor (VDR) signaling pathway (AID 743222); settings: HEK293T VDR-UAS-bla, beta-lactamase FRET ratio, 16 h; series mostly up to 63.5 µM
Sequence (P11473 whole entry, looked up): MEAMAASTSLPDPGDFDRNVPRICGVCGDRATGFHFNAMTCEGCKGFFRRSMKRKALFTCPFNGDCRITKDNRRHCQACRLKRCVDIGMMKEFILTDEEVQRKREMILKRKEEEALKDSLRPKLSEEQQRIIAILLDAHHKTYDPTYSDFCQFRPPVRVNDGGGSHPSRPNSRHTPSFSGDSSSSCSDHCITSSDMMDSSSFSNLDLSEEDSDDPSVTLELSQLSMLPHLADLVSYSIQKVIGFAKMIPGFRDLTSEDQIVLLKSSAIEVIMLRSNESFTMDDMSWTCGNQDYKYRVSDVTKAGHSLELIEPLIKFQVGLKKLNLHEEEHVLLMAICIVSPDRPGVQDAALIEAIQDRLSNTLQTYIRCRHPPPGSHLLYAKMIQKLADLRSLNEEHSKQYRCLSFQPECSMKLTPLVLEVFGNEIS
Summary of the method: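 VDR-bla cells, 2,000/well; 4 h preincubation 37C; cpd (DMSO) 16 h; LiveBLAzer B/G substrate 2 h RT; fluorescence intensity read.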

Structure (SMILES)	activation	outcome
CCN(CCO)CCCC(C)Nc1ccnc2cc(Cl)ccc12 (configuration not stated)	9.25% [at 6.01 µM]	
CC(C)(C)c1cc(CO)cc(C(C)(C)C)c1O		inactive
CCCCC(CC)(CO)CO		inactive
N#CCCNCCC#N		inactive
CCCCOC(=O)c1ccccc1C(=O)OCC(CC)CCCC (configuration not stated)		inactive
CCOc1ccc2[nH]cc(C(=O)NCc3ccccc3)c(=O)c2n1		inactive
CC(=O)Nc1ccc(/C=N/NC(N)=S)cc1		inactive
CCCCCCCCC(CO)CCCCCC (configuration not stated)		inactive
CCCCOC(O)CC (configuration not stated)		inactive
O=C1CCCCCO1		inactive
CC(=O)OCCc1ccccc1		inactive
CCCCc1cc2ccccc2c(OCCN(C)C)n1		inactive
CN1CCC[C@@H]1c1cccnc1		inactive
CC(C)c1ccccc1C(C)C		inactive
CNS(=O)(=O)Cc1ccc2[nH]cc(CCN(C)C)c2c1		inactive
O=C(O)C1CCC(C(=O)O)CC1 (configuration not stated)		inactive
C=C(C)C(=O)OC(C)C		inactive
COC(Cc1ccccc1)OC		inactive
O=C(O)/C=C/c1cnc[nH]1		inactive
CCN1CCC[C@H]1CNC(=O)c1c(OC)ccc(Br)c1OC		inactive
N[C@H]1C(O)O[C@H](CO)[C@H](O)[C@@H]1O (some centres not stated)		inactive
CC(C)(C)c1cc(CCC(=O)OCC(COC(=O)CCc2cc(C(C)(C)C)c(O)c(C(C)(C)C)c2)(COC(=O)CCc2cc(C(C)(C)C)c(O)c(C(C)(C)C)c2)COC(=O)CCc2cc(C(C)(C)C)c(O)c(C(C)(C)C)c2)cc(C(C)(C)C)c1O		inactive
CCN(CC)C(C)=O		inactive
COC(=O)C(C)=O		inactive
Oc1ccc(Sc2ccc(O)cc2)cc1		inactive
C=C(C)C(=O)OCCOc1ccccc1		inactive
CC(C)NCC(O)COc1ccc(CC(N)=O)cc1 (configuration not stated)		inactive

biological target: Vitamin D3 receptor (Homo sapiens) (UniProt P11473); assay: qHTS assay to identify small molecule antagonists of the vitamin D receptor (VDR) signaling pathway (AID 743223; active means well fitted inhibition curve with a large enough effect in the signal ratio in the repeat runs, not every such curve was filed as active; the % refers to the signal ratio); settings: VDR-UAS-bla HEK293T, beta-lactamase FRET ratio, 16 h; series mostly up to 61 µM
Summary of the method: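 Beta-lactamase activity in VDR-bla cells is measured by FRET substrate fluorescence (2 h, room temperature) after cells spend 16 h at 37C with test compound and 3 nM final 1alpha,25-dihydroxyvitamin D3.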

Structure (SMILES)	activity change, negative = inhibition	Potency
CCN(CCO)CCCC(C)Nc1ccnc2cc(Cl)ccc12 (configuration not stated)	-3.93% [at 6.95 µM]	
CC(C)(C)c1cc(CO)cc(C(C)(C)C)c1O		inactive
CC(C)CCCC(C)CCO (configuration not stated)		inactive
CCCCC(CC)(CO)CO		inactive
CC(=O)Nc1ccc(/C=N/NC(N)=S)cc1		inactive
CCCCCCCCC(CO)CCCCCC (configuration not stated)		inactive
CCCCOC(O)CC (configuration not stated)		inactive
O=C1CCCCCO1		inactive
CC(=O)OCCc1ccccc1		inactive
CCCCc1cc2ccccc2c(OCCN(C)C)n1		inactive
CN1CCC[C@@H]1c1cccnc1		inactive
COCCOCCOCCOCCOC		inactive
CC(C)c1ccccc1C(C)C		inactive
O=C(O)C1CCC(C(=O)O)CC1 (configuration not stated)		inactive
C=C(C)C(=O)OC(C)C		inactive
COC(Cc1ccccc1)OC		inactive
O=C(O)/C=C/c1cnc[nH]1		inactive
N[C@H]1C(O)O[C@H](CO)[C@H](O)[C@@H]1O (some centres not stated)		inactive
CC(C)(C)c1cc(CCC(=O)OCC(COC(=O)CCc2cc(C(C)(C)C)c(O)c(C(C)(C)C)c2)(COC(=O)CCc2cc(C(C)(C)C)c(O)c(C(C)(C)C)c2)COC(=O)CCc2cc(C(C)(C)C)c(O)c(C(C)(C)C)c2)cc(C(C)(C)C)c1O		inactive
CCN(CC)C(C)=O		inactive
COC(=O)C(C)=O		inactive
C=C(C)C(=O)OCCOc1ccccc1		inactive
CC(C)NCC(O)COc1ccc(CC(N)=O)cc1 (configuration not stated)		inactive
